One experiment deals with Albumin (Bos taurus) (UniProt P02769). The experiment can be described thus: compounds binding labelled BSA control protein – biochemical, small-molecule microarray, Alexa647 label, 635/667 nm fluorescence, artefact control for SMM control protein annotation, profiling panel (AID 1118).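 Note: score merges 667 nm emission intensity and signal-to-noise per printed compound spot.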 The settings on record: BSA-A647 binding, fluorescence 635 nm, higher = more signal.
Experiment [1] can be described thus: probe aXIP binding to arrayed compounds – biochemical, NeuroSMM set, 635/667 nm fluorescence, primary screen (AID 1119).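 Note: probe is the protein aXip251-270 applied at 1 µg/mL to compound-printed slides; binding of probe to printed compounds measured as 667 nm fluorescence plus signal to noise.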 The settings on record: small-molecule microarray, higher = more signal, called active from +8 up or from −8 down.
Experiment [2] in a line: probe aNOTCH3 binding on compound microarray – biochemical, small-molecule microarray, 635/667 nm fluorescence, primary screen (AID 1120).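 Note: probe is a biotin-tagged antibody raised against NOTCH3 rather than NOTCH3 protein; score merges spot fluorescence near 667 nm with spot signal to noise.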 The settings on record: higher = more signal.
A short description of experiment [3]: probe aNOTCH2 binding on compound microarray – biochemical, small-molecule microarray, 635/667 nm fluorescence, primary screen (AID 1121).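 Note: score merges feature fluorescence read at 667 nm with its signal to noise.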 The settings on record: higher = more signal.
Experiment [4] concerns the target Carbonic anhydrase 2 (Homo sapiens) (UniProt P00918). The experiment can be described thus: compounds binding carbonic anhydrase 2 – biochemical, small-molecule microarray, Alexa647-labelled CAII, profiling panel (AID 1122). The settings on record: CAII-A647 binding fluorescence, higher = more signal.
Experiment [5] in a line: COS7 lysate on small-molecule microarray, probe aHis, 635 nm (AID 1123).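 Note: z-score combines 667nm fluorescence intensity with signal-to-noise per printed compound spot.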 The settings on record: COS7 cell lysate, fluorescence, higher = more signal.
Experiment [6] can be described thus: probe aLAP1 signal on lysate-treated microarray – cell lysate, small-molecule microarray, COS7 lysate, primary screen (AID 1124).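 Note: lysate comes from COS7 cells expressing LAP1 and is applied at 0.3 µg/mL; score merges spot fluorescence near 667 nm with signal-to-noise over triplicate slides.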 The settings on record: probe aLAP1, fluorescence, higher = more signal.
Another experiment has as its system Sam68 (KHDRBS1). The experiment can be described thus: compounds binding KHDRBS1 protein – biochemical, small-molecule microarray, 635 nm fluorescence, primary screen (AID 1125).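 Note: score merges 667 nm channel intensity with signal to noise over triplicate slides.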 The settings on record: higher = more signal.
Experiment [7] concerns Chordin-like protein 2 (CHRDL2). Kind of experiment: compounds binding chordin-like 2 – biochemical, small-molecule microarray, 635 nm fluorescence, primary screen (AID 1126).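 Note: printed compound slides probed with Chrdl2 protein at 4 µg/mL for 1 h at 4 C; score merges 667 nm emission intensity with signal to noise over three replicate slides.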 The settings on record: fluorescence 635 nm, higher = more signal.
The target of experiment [8] is Concanavalin-A (Canavalia ensiformis) (UniProt P02866). Kind of experiment: compounds binding concanavalin A lectin – biochemical, small-molecule microarray, Alexa647 label, 635 nm, artefact control for SMM control protein annotation, primary screen (AID 1127).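 Note: z combines 667 nm emission intensity with signal-to-noise across three replicate slides.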 The settings on record: ConA-A647 binding fluorescence, higher = more signal.
Experiment [9] can be described thus: compounds binding Alexa647 anti-His antibody – biochemical, small-molecule microarray, 635 nm fluorescence, artefact control for SMM control protein annotation, primary screen (AID 1128).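 Note: score merges feature fluorescence with signal-to-noise for each printed compound spot.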 The settings on record: higher = more signal.
Experiment [10] concerns Human papillomavirus type 1a E7 protein (residues 1-88). The experiment can be described thus: HPV1a E7 small-molecule binders, primary screen, biochemical, small-molecule microarray, residues 1-88, 635 nm (AID 1129). The settings on record: small-molecule microarray binding, fluorescence 635 nm; higher = more signal.
For experiment [11], the target named is Focal adhesion kinase 1 (Homo sapiens) (UniProt Q05397). Kind of experiment: PTK2 protein binding on printed compound slides – biochemical, small-molecule microarray, 635/667 nm fluorescence, BSA, DTT, primary screen (AID 1130).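 Note: composite of spot emission at 667 nm and signal to noise over triplicate slides.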 The settings on record: 635 nm fluorescence, higher = more signal.
Experiment [12] deals with Fibrinogen (Alexa647-labelled). The experiment can be described thus: Alexa647-fibrinogen binding to printed small molecules – biochemical, small-molecule microarray, 635/667 nm fluorescence, artefact control for SMM control-protein annotation, profiling panel (AID 1131).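 Note: z-score merges 667 nm fluorescence with per-spot signal-to-noise over triplicate slides.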 The settings on record: fibrinogen-A647 binding fluorescence, higher = more signal.
Experiment [13] concerns the target Follistatin (Homo sapiens) (UniProt P19883). The experiment can be described thus: FST protein binding to printed compounds – biochemical, small-molecule microarray, 635/667 nm fluorescence, primary screen (AID 1132). The settings on record: 635 nm fluorescence, higher = more signal.
Experiment [14] deals with Fibroblast growth factor 2 (Homo sapiens) (UniProt P09038). The experiment can be described thus: basic fibroblast growth factor binding to printed compounds – biochemical, small-molecule microarray, 635/667 nm fluorescence, primary screen (AID 1133). The settings on record: FGF2, fluorescence 635/667, higher = more signal.
Experiment [15] can be described thus: JC-1 mitochondrial potential readout, lung cancer cells – cell-based, A549, JC-1 fluorescence, basal, 24 h, 100 nL, profiling panel (AID 1138).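 Note: A549 lung adenocarcinoma cells under basal conditions with no added stimulus; test concentration not given here.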 The settings on record: higher = more signal.
A further experiment has as its system Lefty1. The experiment can be described thus: Lefty1 protein binding to printed compounds – biochemical, small-molecule microarray, 635/667 nm fluorescence, primary screen (AID 1139). The settings on record: fluorescence 635/667, higher = more signal.
In experiment [16] the test system is wheat germ agglutinin (Triticum aestivum), Alexa647-labelled. The experiment can be described thus: Alexa647-WGA lectin binding to printed small molecules – biochemical, small-molecule microarray, 635/667 nm fluorescence, artefact control for SMM control-protein annotation, profiling panel (AID 1140).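 Note: score merges 667 nm feature emission with signal to noise over triplicate slides.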 The settings on record: WGA-A647 binding, 635 nm fluorescence, higher = more signal.

Experiment [17] has as its target Luciferin 4-monooxygenase (Photinus pyralis) (UniProt P08659). Kind of experiment: inhibition of purified Photinus pyralis luciferase – biochemical, luminescence, purified enzyme, 2006 set, primary screen (AID 1141).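 Note: cell-free assay with purified firefly luciferase at 100 ng per well in PBS; test concentration not given here.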 The settings on record: purified firefly luciferase, SteadyGlo luminescence, 30 min; higher = more signal, called active from +8 up or from −8 down.

Calls of active or inactive are those of the source.

This is an account of results in PubChem BioAssay.

Chain of Fibroblast growth factor 2 (Homo sapiens) (P09038 whole entry, looked up): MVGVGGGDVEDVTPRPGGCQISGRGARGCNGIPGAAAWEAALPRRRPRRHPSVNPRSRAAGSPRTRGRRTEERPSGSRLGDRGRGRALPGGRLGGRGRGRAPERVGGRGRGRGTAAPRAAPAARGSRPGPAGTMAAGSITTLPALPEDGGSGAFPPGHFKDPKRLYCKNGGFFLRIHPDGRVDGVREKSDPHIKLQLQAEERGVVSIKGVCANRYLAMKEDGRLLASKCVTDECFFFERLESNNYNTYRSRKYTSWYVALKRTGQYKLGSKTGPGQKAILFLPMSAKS
Chain of Follistatin (Homo sapiens) (P19883 whole entry, looked up): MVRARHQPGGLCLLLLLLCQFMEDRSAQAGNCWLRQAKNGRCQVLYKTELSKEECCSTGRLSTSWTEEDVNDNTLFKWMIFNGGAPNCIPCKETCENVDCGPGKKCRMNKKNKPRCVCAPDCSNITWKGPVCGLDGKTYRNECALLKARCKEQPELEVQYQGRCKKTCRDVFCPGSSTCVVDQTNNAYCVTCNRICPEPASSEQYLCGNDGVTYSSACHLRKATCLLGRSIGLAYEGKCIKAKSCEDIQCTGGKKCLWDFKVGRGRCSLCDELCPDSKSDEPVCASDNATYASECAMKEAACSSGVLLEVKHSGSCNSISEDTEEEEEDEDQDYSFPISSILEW
Chain of Concanavalin-A (Canavalia ensiformis) (P02866 whole entry, looked up): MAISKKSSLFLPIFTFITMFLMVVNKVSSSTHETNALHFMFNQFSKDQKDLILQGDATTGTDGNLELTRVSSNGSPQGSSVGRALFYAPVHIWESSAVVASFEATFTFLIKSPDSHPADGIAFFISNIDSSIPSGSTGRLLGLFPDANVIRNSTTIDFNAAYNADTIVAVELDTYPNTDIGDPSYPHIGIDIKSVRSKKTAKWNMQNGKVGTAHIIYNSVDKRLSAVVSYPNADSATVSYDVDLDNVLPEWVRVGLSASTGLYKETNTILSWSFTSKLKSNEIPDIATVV
Chain of Focal adhesion kinase 1 (Homo sapiens) (Q05397 whole entry, looked up): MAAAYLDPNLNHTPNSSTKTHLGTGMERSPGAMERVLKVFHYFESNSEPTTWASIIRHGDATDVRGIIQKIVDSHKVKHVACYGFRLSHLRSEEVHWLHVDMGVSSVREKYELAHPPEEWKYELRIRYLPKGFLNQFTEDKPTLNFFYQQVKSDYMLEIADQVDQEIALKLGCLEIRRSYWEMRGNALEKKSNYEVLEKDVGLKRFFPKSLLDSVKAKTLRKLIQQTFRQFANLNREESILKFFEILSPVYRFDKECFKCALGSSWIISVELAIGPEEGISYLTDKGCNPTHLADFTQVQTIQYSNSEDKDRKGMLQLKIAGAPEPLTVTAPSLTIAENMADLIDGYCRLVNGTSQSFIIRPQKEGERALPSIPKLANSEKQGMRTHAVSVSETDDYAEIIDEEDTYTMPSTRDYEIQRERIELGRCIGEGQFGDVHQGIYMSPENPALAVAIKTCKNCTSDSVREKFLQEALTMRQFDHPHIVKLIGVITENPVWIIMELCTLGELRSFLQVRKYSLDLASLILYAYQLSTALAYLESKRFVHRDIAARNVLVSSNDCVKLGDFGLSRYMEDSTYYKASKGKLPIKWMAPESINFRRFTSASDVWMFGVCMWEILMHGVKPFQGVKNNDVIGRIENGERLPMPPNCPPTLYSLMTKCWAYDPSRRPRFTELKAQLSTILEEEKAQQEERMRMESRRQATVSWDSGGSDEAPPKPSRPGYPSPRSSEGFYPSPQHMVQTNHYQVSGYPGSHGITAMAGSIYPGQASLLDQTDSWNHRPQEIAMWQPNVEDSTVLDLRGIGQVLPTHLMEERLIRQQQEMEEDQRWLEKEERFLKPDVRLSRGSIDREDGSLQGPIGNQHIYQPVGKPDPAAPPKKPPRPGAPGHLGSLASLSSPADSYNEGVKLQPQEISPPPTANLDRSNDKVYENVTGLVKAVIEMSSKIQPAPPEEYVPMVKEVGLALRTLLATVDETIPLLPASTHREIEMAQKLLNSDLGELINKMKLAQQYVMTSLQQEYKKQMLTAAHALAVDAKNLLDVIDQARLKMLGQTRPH
Chain of Albumin (Bos taurus) (P02769 whole entry, looked up): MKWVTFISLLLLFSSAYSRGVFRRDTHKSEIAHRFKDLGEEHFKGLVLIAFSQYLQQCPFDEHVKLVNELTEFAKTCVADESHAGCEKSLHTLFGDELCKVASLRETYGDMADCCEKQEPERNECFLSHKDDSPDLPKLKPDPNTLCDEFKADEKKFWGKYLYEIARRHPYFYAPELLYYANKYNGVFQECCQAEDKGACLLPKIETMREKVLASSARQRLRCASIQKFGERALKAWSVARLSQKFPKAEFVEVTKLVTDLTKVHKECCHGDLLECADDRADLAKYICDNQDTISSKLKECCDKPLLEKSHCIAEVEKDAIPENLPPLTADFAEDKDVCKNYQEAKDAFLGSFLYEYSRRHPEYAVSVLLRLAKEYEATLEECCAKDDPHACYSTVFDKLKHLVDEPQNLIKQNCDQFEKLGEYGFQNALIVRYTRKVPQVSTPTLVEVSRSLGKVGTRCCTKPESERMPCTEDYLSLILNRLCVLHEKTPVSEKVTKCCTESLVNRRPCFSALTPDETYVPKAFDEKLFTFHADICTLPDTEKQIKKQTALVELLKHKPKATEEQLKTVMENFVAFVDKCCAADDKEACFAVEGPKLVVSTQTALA
Chain of Luciferin 4-monooxygenase (Photinus pyralis) (P08659 whole entry, looked up): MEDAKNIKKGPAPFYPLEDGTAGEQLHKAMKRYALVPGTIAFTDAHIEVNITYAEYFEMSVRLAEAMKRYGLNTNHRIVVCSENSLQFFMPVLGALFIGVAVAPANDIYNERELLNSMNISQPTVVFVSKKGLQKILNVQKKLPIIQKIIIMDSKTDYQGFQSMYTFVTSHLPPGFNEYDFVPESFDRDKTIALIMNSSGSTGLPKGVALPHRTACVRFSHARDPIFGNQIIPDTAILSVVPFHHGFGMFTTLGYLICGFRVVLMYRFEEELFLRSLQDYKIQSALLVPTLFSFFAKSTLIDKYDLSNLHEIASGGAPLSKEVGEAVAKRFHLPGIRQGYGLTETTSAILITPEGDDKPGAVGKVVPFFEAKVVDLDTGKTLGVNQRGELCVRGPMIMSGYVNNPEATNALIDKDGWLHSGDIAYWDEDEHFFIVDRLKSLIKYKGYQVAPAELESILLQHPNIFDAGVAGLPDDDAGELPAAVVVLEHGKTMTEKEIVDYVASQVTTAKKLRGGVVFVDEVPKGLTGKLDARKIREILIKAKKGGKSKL

`CC(C)C(CO)N1C(=O)[C@@H]2[C@H]3C(=O)OCC=C[C@H]3OC23C=CCN(c2ccc4ccccc4c2)C(=O)[C@@H]13` (stereo not given in full): the composite z-score is -0.524 with Albumin (Bos taurus); -0.193 in experiment [2]; -0.155 in experiment [3]; 0.561 in experiment [4]; -0.572 in experiment [5]; 0.42 in [6]. The composite z-score with Sam68 (KHDRBS1) was -0.878; in [7], -1.32; in [8], -0.362; in experiment [9], -0.151; in [10], -1.29; in experiment [11], -0.493. Moreover, the composite z-score is -0.581 in experiment [12]; -0.851 in [13]; -1.18 in [14]; -0.842 with Lefty1; -0.328 in [16]. In addition, the composite Z-score in experiment [1] was 0.508 (inactive). Further, the z-score in experiment [15] was 0.742; in [17], -0.194 (inactive).

For `CCOC(=O)N1C(c2ccc(OCCCO)cc2)=NC(C(=O)OC)N1C(=O)OCC` (stereo not given), the composite z-score was 0.878 with Albumin (Bos taurus); 0.183 in [2]; -0.0326 in [3]; 0.733 in experiment [4]; 1.73 in experiment [5]; 0.626 in experiment [6]. The composite z-score is 1.18 in the experiment on Sam68 (KHDRBS1); -0.105 in experiment [7]; 1.09 in experiment [8]; 0.369 in experiment [9]; 1.2 in experiment [10]; 0.454 in experiment [11]. Moreover, the composite z-score in experiment [12] was found to be 0.864; in [13], 1.31; in experiment [14] it was 0.955; with Lefty1, 1.07; in [16], 0.669. In addition, the composite Z-score in experiment [1] is -0.363 (inactive). In addition, the results for the z-score in experiment [15] and in experiment [17] were -0.541 and -1.45 (inactive), respectively.

On to `[N-]=[N+]=NCc1ccccc1[C@@H]1OC(c2ccc(OCCCO)cc2)=N[C@]1(Cc1ccccc1)C(=O)O`, for which the composite z-score in the experiment with Albumin (Bos taurus) is 0.188; in [2], -0.0362; in experiment [3], -0.0836; in experiment [4], 0.607; in [5], 2.25; in experiment [6], -0.324. The composite z-score with Sam68 (KHDRBS1) is 1.13; in experiment [7], -0.817; in experiment [8], 0.802; in experiment [9], 1.25; in experiment [10] it was 0.445; in experiment [11] it was 1.4. Besides, the composite z-score in experiment [12] is 0.635; in experiment [13] it was 0.592; in experiment [14], 0.0221; with Lefty1, -0.548; in [16] it was 0.536. Also, the composite Z-score in [1] is 1.38 (inactive). Besides, the z-score in experiment [15] was 1.36; in experiment [17] it was -1.44 (inactive).

`COCCCNC(=O)[C@@]1(Cc2ccccc2I)c2ccccc2C(=O)N(Cc2ccccc2)[C@H]1c1ccc(CO)cc1`: the composite z-score with Albumin (Bos taurus) is -1.09; in experiment [2], -0.265; in experiment [3], -0.162; in experiment [4], 0.574; in [5], 0.817; in [6], -0.665. Besides, the composite z-score in the experiment with Sam68 (KHDRBS1) is 0.337; in experiment [7], -1.47; in experiment [8] it was -1.3; in experiment [9], 0.536; in [10], -0.726; in experiment [11] it was -0.548. The composite z-score in experiment [12] was -1.03; in experiment [13], -1.6; in [14], -1.21; with Lefty1 it was -1.94; in experiment [16] it was -1.27. For the same compound, in experiment [1], the composite Z-score was -0.0662 (inactive). In addition, the z-score is 1.28 in experiment [15] and -0.751 (inactive) in [17].

Turning to `COCCOC(=O)N1C(=O)[C@@]2(c3cc(C#CCCO)ccc31)[C@H](C(=O)NC[C@H](O)c1ccccc1)[C@H]1C(=O)O[C@H](c3ccccc3)[C@H](c3ccccc3)N1[C@@H]2c1ccc(OCCO)cc1`, the composite z-score with Albumin (Bos taurus) is 0.536; in [2], 0.264; in experiment [3], -0.155; in [4], 0.581; in [5], 1.72; in [6] it was 0.684. In addition, the composite z-score was determined as 1.3 with Sam68 (KHDRBS1); 0.534 in experiment [7]; 1.13 in experiment [8]; 0.714 in experiment [9]; 1.18 in experiment [10]; 1 in [11]. In addition, the composite z-score in experiment [12] was 0.951; in experiment [13], 1.28; in experiment [14], 1.24; in the experiment on Lefty1 it was 1.42; in experiment [16] it was 0.246. Besides, the composite Z-score in experiment [1] is 0.192 (inactive). Further, the z-score was -1.27 in experiment [15] and -1.09 (inactive) in experiment [17].

Regarding `C[N+](C)(C)CCCCNC(=O)[C@H]1C[C@H]2C(=O)N3CCC[C@H]3C(=O)N2[C@H]1c1ccc(O)cc1`, the composite z-score in the experiment with Albumin (Bos taurus) was -0.926; in experiment [2], 0.0793; in experiment [3], -0.0449; in [4], 0.627; in experiment [5], 2.08; in experiment [6], 0.625. Further, the composite z-score was 0.895 in the experiment on Sam68 (KHDRBS1); 1.21 in experiment [7]; 1.09 in experiment [8]; 2.67 in experiment [9]; -0.0698 in experiment [10]; 0.446 in [11]. In addition, the composite z-score is 0.228 in experiment [12]; 1.46 in experiment [13]; 1.81 in [14]; 1.49 in the experiment on Lefty1; 0.282 in [16]. For the same compound, the composite Z-score in experiment [1] was -0.388 (inactive). The z-score in experiment [15] is -0.515; in experiment [17], -0.679 (inactive).
